Data from PubChem BioAssay AID1159580 (chemical genetic matrix, 2015).
Among all 5,500 compounds or so, about 2,000 (36%) were called active. Not shown: some 18% with an inconclusive outcome. No stated cut-off is given here; in the data, active means normalized growth mostly below about 0.91 (no sharp cut-off); inconclusive means no clear call, values can overlap the other calls; inactive means mostly above about 0.92. This is one part of the list.

Assay: chemical genetic growth profiling, strain panel (AID 1159580);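 further: tested at 20 µM; growth read once vehicle control cultures reached saturation at 30 °C; 1 = growth at the plate median or of vehicle wells; lower values mean less growth of the strain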
Details: S. cerevisiae deletion strains, growth OD

Measured: normalized growth

COC(=O)/C(C)=C\CC12OC(C)(C)C3CC(C=C4C(=O)c5c(OC)c6c(c(CC=C(C)C)c5OC431)OC(C)(CCC=C(C)C)C=C6)C2=O (centres undefined)
inactive: locus YAL021C, strain ccr4, hits give low values 0.991 | locus YAL026C, strain drs2, hits give low values 1.02 | locus YAL030W, strain snc1, hits give low values 1.03 | locus YBL061C, strain skt5, hits give low values 1.02 | locus YBR009C, strain hhf1, hits give low values 0.999 | locus YBR021W, strain FUR4, hits give low values 1.03 | locus YBR023C, strain chs3, hits give low values 1.01 | locus YBR171W, strain sec66, hits give low values 1.03 | locus YBR229C, strain ROT2, hits give low values 1.01 | locus YBR231C, strain swc5, hits give low values 1.03 | locus YBR279W, strain paf1, hits give low values 1.01 | locus YCL011C, strain gbp2, hits give low values 1.02 | locus YCL016C, strain dcc1, hits give low values 1.01 | locus YCL029C, strain bik1, hits give low values 0.983 | locus YCL061C, strain MRC1, hits give low values 1.01 | locus YCL069W, strain vba3, hits give low values 1.02 | locus YCR088W, strain abp1, hits give low values 1.02 | locus YDL005C, strain med2, hits give low values 1.03 | locus YDL035C, strain GPR1, hits give low values 0.964 | locus YDL040C, strain nat1, hits give low values 1.01 | locus YDL074C, strain BRE1, hits give low values 0.963 | locus YDL101C, strain DUN1, hits give low values 1.01 | locus YDL185W, strain tfp1, hits give low values 1.01 | locus YDL192W, strain arf1, hits give low values 0.987 | locus YDR001C, strain nth1, hits give low values 1.02 | locus YDR069C, strain doa4, hits give low values 1.03 | locus YDR101C, strain arx1, hits give low values 0.989 | locus YDR137W, strain rgp1, hits give low values 0.946 | locus YDR150W, strain NUM1, hits give low values 1.01 | locus YDR159W, strain sac3, hits give low values 1.06 | locus YDR162C, strain NBP2, hits give low values 0.941 | locus YDR195W, strain ref2 1.02 | locus YDR297W, strain sur2, hits give low values 1.04 | locus YDR318W, strain mcm21, hits give low values 0.982 | locus YDR334W, strain swr1, hits give low values 1.02 | locus YDR335W, strain msn5, hits give low values 1.02 | locus YDR388W, hits give low values 0.985 | locus YDR392W, strain spt3, hits give low values 0.966 | locus YDR502C, strain sam2, hits give low values 0.979 | locus YEL003W, strain gim4, hits give low values 1.01 | locus YEL037C, strain rad23, hits give low values 1.01 | locus YEL061C, strain CIN8 (second series), hits give low values 1.02 | locus YEL061C, strain CIN8, hits give low values 1 | locus YER015W, strain faa2, hits give low values 1.02 | locus YER016W, strain bim1, hits give low values 1.01 | locus YER110C, hits give low values 0.988 | locus YER111C, strain swi4, hits give low values 1.02 | locus YER155C, strain BEM2 (second series), hits give low values 1.02 | locus YER155C, strain BEM2, hits give low values 1.01 | locus YER167W, strain BCK2, hits give low values 0.993 | locus YFR010W, strain ubp6, hits give low values 1.03 | locus YGL078C, strain dbp3, hits give low values 0.989 | locus YGL086W, strain mad1, hits give low values 0.974 | locus YGL167C, strain pmr1, hits give low values 1.02 | locus YGL173C, strain kem1, hits give low values 1.02 | locus YGL227W, strain vid30, hits give low values 1.02 | locus YGL240W, strain doc1, hits give low values 1.02 | locus YGL248W, strain PDE1, hits give low values 0.986 | locus YGL253W, strain hxk2, hits give low values 1.01 | locus YGR135W, strain pre9, hits give low values 0.997 | locus YGR252W, strain gcn5, hits give low values 0.987 | locus YHR013C, strain ard1, hits give low values 0.996 | locus YHR027C, strain rpn1, hits give low values 1.02 | locus YHR030C, strain SLT2, hits give low values 1 | locus YHR079C, strain IRE1 (second series), hits give low values 1 | locus YHR094C, strain hxt1, hits give low values 1.01 | locus YHR129C, strain ARP1, hits give low values 0.985 | locus YHR142W, strain chs7, hits give low values 1.04 | locus YHR200W, strain rpn10, hits give low values 0.991 | locus YIL066C, strain RNR3, hits give low values 0.96 | locus YIL073C, strain SPO22, hits give low values 0.878 | locus YIL125W, strain kgd1, hits give low values 0.992 | locus YIR030C, strain dcg1, hits give low values 0.989 | locus YJL092W, strain hpr5, hits give low values 1.02 | locus YJL095W, strain BCK1 (second series), hits give low values 1.01 | locus YJL095W, strain BCK1, hits give low values 0.961 | locus YJL115W, strain asf1, hits give low values 1.03 | locus YJL129C, strain trk1, hits give low values 0.987 | locus YJL134W, strain LCB3, hits give low values 1 | locus YJL154C, strain vps35, hits give low values 1.02 | locus YJL164C, strain tpk1, hits give low values 0.988 | locus YJL166W, strain qcr8, hits give low values 1.01 | locus YJL168C, strain set2, hits give low values 0.982 | locus YJL187C, strain SWE1 (second series), hits give low values 0.976 | locus YJL187C, strain SWE1, hits give low values 1.01 | locus YJR043C, strain POL32, hits give low values 0.998 | locus YJR075W, strain HOC1, hits give low values 0.999 | locus YKL009W, strain mrt4, hits give low values 0.964 | locus YKL068W, hits give low values 0.992 | locus YKL085W, strain MDH1 (second series), hits give low values 0.993 | locus YKL085W, strain MDH1, hits give low values 0.993 | locus YKL160W, strain elf1, hits give low values 1.02 | locus YKR001C, strain vps1, hits give low values 0.97 | locus YKR026C, strain gcn3, hits give low values 1.02 | locus YKR091W, strain srl3, hits give low values 1.01 | locus YLL001W, strain dnm1, hits give low values 1 | locus YLL026W, hits give low values 1.01 | locus YLL041C, strain sdh2, hits give low values 1.02 | locus YLR027C, strain aat2, hits give low values 1.01 | locus YLR039C, strain RIC1, hits give low values 0.893 | locus YLR058C, strain SHM2, hits give low values 0.993 | locus YLR102C, strain apc9, hits give low values 1 | locus YLR221C, strain rsa3, hits give low values 1.02 | locus YLR258W, strain gsy2, hits give low values 1.03 | locus YLR262C, strain YPT6 (second series), hits give low values 0.993 | locus YLR262C, strain YPT6, hits give low values 0.986 | locus YLR268W, strain sec22, hits give low values 0.961 | locus YLR320W, strain mms22, hits give low values 1.01 | locus YLR330W, strain CHS5, hits give low values 1.01 | locus YLR342W, strain FKS1 (second series), hits give low values 0.977 | locus YLR342W, strain FKS1, hits give low values 1.03 | locus YLR357W, strain rsc2, hits give low values 1.01 | locus YLR370C, strain arc18, hits give low values 1.01 | locus YLR371W, strain rom2, hits give low values 1.02 | locus YLR384C, strain iki3, hits give low values 1.01 | locus YLR418C, strain cdc73, hits give low values 0.941 | locus YML016C, strain PPZ1, hits give low values 0.994 | locus YML032C, strain rad52, hits give low values 1 | locus YML120C, strain ndi1, hits give low values 1.01 | locus YML124C, strain tub3, hits give low values 0.994 | locus YMR058W, strain fet3, hits give low values 1.02 | locus YMR078C, strain ctf18, hits give low values 0.999 | locus YMR125W, strain sto1, hits give low values 1.02 | locus YMR129W, hits give low values 1.02 | locus YMR205C, strain PFK2, hits give low values 0.993 | locus YMR223W, strain ubp8, hits give low values 0.981 | locus YMR231W, strain pep5, hits give low values 0.99 | locus YMR263W, strain SAP30, hits give low values 1 | locus YMR307W, strain GAS1, hits give low values 1.08 | locus YNL067W, strain RPL9B, hits give low values 0.988 | locus YNL071W, strain lat1, hits give low values 1.02 | locus YNL128W, strain TEP1, hits give low values 0.991 | locus YNL209W, strain ssb2, hits give low values 1.01 | locus YNL233W, strain BNI4, hits give low values 0.988 | locus YNL248C, strain rpa49, hits give low values 1.03 | locus YNL250W, strain rad50, hits give low values 0.985 | locus YNL271C, strain bni1, hits give low values 0.982 | locus YNL298W, strain CLA4, hits give low values 0.976 | locus YNL307C, strain MCK1, hits give low values 0.997 | locus YNL322C, strain KRE1 (second series), hits give low values 1.01 | locus YNL322C, strain KRE1, hits give low values 1 | locus YNR049C, strain mso1, hits give low values 1.02 | locus YNR052C, strain pop2, hits give low values 0.983 | locus YOL012C, strain htz1 0.825 | locus YOL147C, strain pex11, hits give low values 0.991 | locus YOR001W, strain rrp6, hits give low values 1.03 | locus YOR061W, strain CKA2, hits give low values 0.984 | locus YOR069W, strain VPS5, hits give low values 0.996 | locus YOR070C, strain gyp1, hits give low values 1 | locus YOR080W, strain dia2, hits give low values 1.02 | locus YOR083W, strain WHI5, hits give low values 0.99 | locus YOR106W, strain vam3, hits give low values 1 | locus YOR136W, strain idh2, hits give low values 0.994 | locus YOR144C, strain elg1, hits give low values 0.995 | locus YOR184W, strain ser1, hits give low values 0.978 | locus YOR265W, strain rbl2, hits give low values 1.01 | locus YOR270C, strain vph1, hits give low values 1.05 | locus YOR290C, strain snf2, hits give low values 0.991 | locus YOR316C, strain cot1, hits give low values 0.986 | locus YPL051W, strain arl3, hits give low values 0.995 | locus YPL078C, strain atp4, hits give low values 1.03 | locus YPL106C, strain sse1, hits give low values 1.01 | locus YPL240C, strain hsp82, hits give low values 1.02 | locus YPL241C, strain CIN2, hits give low values 1 | locus YPR119W, strain clb2, hits give low values 0.992 | locus YPR141C, strain kar3, hits give low values 0.985 | locus YPR163C, strain tif3, hits give low values 0.975 | locus YPR167C, strain met16, hits give low values 0.972 | strain wtn01, hits give low values 0.984
